Inconclusive results are not listed. Active and inactive are the calls of the source. How the source made its calls, unless noted: active means hit-call score of the fitted dose curve at least 0.9, where 1 is the maximum; inactive means score below 0.9.
Assays:
[1] = read-out: Vascular endothelial growth factor receptor 2 (Homo sapiens) (UniProt P35968); assay: BSK_4H_VEGFRII: BioMAP Diversity Plus: 4H Assay for Vascular endothelial growth factor receptor 2 (VEGFR2) Biomarker Activity (AID 2283031); details: primary human endothelial cells (HUVEC); actives raise or lower the signal
In short: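 In this multiplexed HUVEC system, biomarker ELISA was performed after 24 h chemical exposure. Parallel SRB staining (TCA fixation, 560 nm) tracked cytotoxicity; DMSO served as baseline.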

[2] = read-out: Human Leukocyte Antigen - DR isotype (HLADR), HLA-DRA (gene 3122); assay: BSK_BE3C_HLADR: BioMAP Diversity Plus: BE3C Assay for Human Leukocyte Antigen - DR isotype (HLADR) Biomarker Activity (AID 2283032); details: primary human bronchial epithelial cells; actives raise or lower the signal
In short: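 BioMAP BE3C format: human bronchial epithelium, 24 h compound treatment, ELISA detection of HLA-DR, with bidirectional analysis relative to DMSO.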

[3] = read-out: TIMP metallopeptidase inhibitor 2 (TIMP2), TIMP2 (gene 7077); assay: BSK_KF3CT_TIMP2: BioMAP Diversity Plus: KF3CT Assay for TIMP metallopeptidase inhibitor 2 (TIMP2) Biomarker Activity (AID 2283071); details: primary human keratinocytes with fibroblasts; actives raise or lower the signal
In short: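 Measurements come from ELISA detection of TIMP-2 at 24 hours in a dosed human keratinocyte and foreskin fibroblast co-culture. DMSO serves as negative control and baseline.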

[4] = read-out: C-C motif chemokine 2 (Homo sapiens) (UniProt P13500); assay: BSK_KF3CT_MCP1: BioMAP Diversity Plus: KF3CT Assay for Monocyte Chemoattractant Protein 1 (MCP1/CCL2) Biomarker Activity (AID 2283073); details: primary human keratinocytes with fibroblasts; actives raise or lower the signal
In short: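 Biomarker MCP-1 is measured by ELISA in primary human keratinocytes co-cultured with foreskin fibroblasts, 24 h after chemical treatment; DMSO serves as the negative control and activity baseline.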

[5] = read-out: urokinase plasminogen activator (uPA), PLAU (gene 5328); assay: BSK_KF3CT_uPA: BioMAP Diversity Plus: KF3CT Assay for urokinase plasminogen activator (uPA) Biomarker Activity (AID 2283075); details: primary human keratinocytes with fibroblasts; actives raise or lower the signal
In short: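 Values derive from bidirectional fitting against DMSO controls. Keratinocyte/foreskin fibroblast co-cultures received chemical; 24 h later uPA was detected by ELISA, with SRB total-protein staining in parallel wells for overt cytotoxicity.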

CD40, CD40 (gene 958) = assay: BSK_LPS_CD40: BioMAP Diversity Plus: LPS Assay for CD40 Biomarker Activity (AID 2283076); details: primary human HUVEC with PBMC; actives raise or lower the signal
In short: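 Using a multiplexed primary human co-culture (umbilical vein endothelium plus PBMC), CD40 was read by ELISA 24 h after dosing, with cytotoxicity tracked by sulforhodamine B staining of parallel cultures and activity fitted bidirectionally versus DMSO.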

[6] = read-out: E-selectin (Homo sapiens) (UniProt P16581); assay: BSK_LPS_Eselectin: BioMAP Diversity Plus: LPS Assay for Eselectin Biomarker Activity (AID 2283077); details: primary human HUVEC with PBMC; actives raise or lower the signal
In short: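 Dose chemical onto LPS-driven HUVEC/PBMC co-culture; after 24 h, run ELISA for E-selectin; fit up- and down-going responses relative to DMSO control.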

[7] = read-out: Interleukin-8 (IL8), CXCL8 (gene 3576); assay: BSK_LPS_IL8: BioMAP Diversity Plus: LPS Assay for Interleukin-8 (IL8) Biomarker Activity (AID 2283078); details: primary human HUVEC with PBMC; actives raise or lower the signal
In short: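 In this LPS system, chemical-treated human umbilical vein endothelium/PBMC co-cultures were harvested at 24 h for IL-8 ELISA.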

[8] = BSK_LPS_SRB: Viability Assessment in the BioMAP Diversity Plus: LPS Assay (AID 2283079); details: primary human HUVEC with PBMC;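 further: total protein by sulforhodamine B absorbance as a cytotoxicity measure; measured one day after compound addition; fitted in both directions against DMSO so loss or gain of signal counts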
In short: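 Cytotoxicity endpoint in human endothelial–PBMC co-culture: 24 h exposure, then SRB (0.1%) staining, 560 nm read.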

[9] = read-out: Monocyte Chemoattractant Protein-1 (MCP1), CCL2 (gene 6347); assay: BSK_LPS_MCP1: BioMAP Diversity Plus: LPS Assay for Monocyte Chemoattractant Protein-1 (MCP1) Biomarker Activity (AID 2283081); details: primary human HUVEC with PBMC; actives raise or lower the signal;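 on AC50: co-culture stimulated with LPS; secreted MCP-1 protein quantified by ELISA in culture supernatant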
In short: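 Values derive from bidirectional fitting against DMSO of ELISA-measured MCP-1 in a human primary endothelial and mononuclear cell co-culture, 24 h after chemical addition under LPS activation.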

[10] = read-out: Macrophage colony-stimulating factor (MCSF), CSF1 (gene 1435); assay: BSK_LPS_MCSF: BioMAP Diversity Plus: LPS Assay for Macrophage colony-stimulating factor (MCSF) Biomarker Activity (AID 2283083); details: primary human HUVEC with PBMC; actives raise or lower the signal
In short: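 Bidirectional fit versus DMSO of ELISA-measured M-CSF in co-cultured human umbilical vein endothelial cells and PBMC, sampled 24 h after dosing.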

[11] = read-out: Tissue Factor, F3 (gene 2152); assay: BSK_LPS_TissueFactor: BioMAP Diversity Plus: LPS Assay for Tissue Factor Biomarker Activity (AID 2283084); details: primary human HUVEC with PBMC; actives raise or lower the signal
In short: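 Read-out: CD142 ELISA, 24 h. System: LPS-driven human endothelial/PBMC co-culture. Analysis: up- or down-signal fitted against DMSO.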

[12] = read-out: Vascular cell adhesion molecule 1 (VCAM1), VCAM1 (gene 7412); assay: BSK_LPS_VCAM1: BioMAP Diversity Plus: LPS Assay for Vascular cell adhesion molecule 1 (VCAM1) Biomarker Activity (AID 2283086); details: primary human HUVEC with PBMC; actives raise or lower the signal
In short: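 Measured by ELISA: VCAM-1 in LPS-activated HUVEC/PBMC co-cultures 24 h after treatment. Values reflect bidirectional fitting with DMSO as baseline.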

CD38, CD38 (gene 952) = assay: BSK_SAg_CD38: BioMAP Diversity Plus: SAg Assay for CD38 Biomarker Activity (AID 2283087); details: primary human HUVEC with PBMC; actives raise or lower the signal
In short: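 Measures CD38 on a human endothelial/PBMC co-culture driven by SEB and TSST-1, 24 h after compound exposure, using ELISA with fluorescence detection; DMSO defines baseline for bidirectional curve fitting.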

CD69, CD69 (gene 969) = assay: BSK_SAg_CD69: BioMAP Diversity Plus: SAg Assay for CD69 Biomarker Activity (AID 2283089); details: primary human HUVEC with PBMC; actives raise or lower the signal
In short: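 Values derive from bidirectional fitting relative to DMSO vehicle. Cells: umbilical vein endothelium plus peripheral blood mononuclear cells, treated 24 h before fluorescent ELISA for CD69.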

[13] = read-out: Monocyte Chemoattractant Protein-1 (MCP1), CCL2 (gene 6347); assay: BSK_SAg_MCP1: BioMAP Diversity Plus: SAg Assay for Monocyte Chemoattractant Protein-1 (MCP1) Biomarker Activity (AID 2283090); details: primary human HUVEC with PBMC; actives raise or lower the signal
In short: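 Values derive from bidirectional fitting of ELISA-measured MCP1 against DMSO controls. Readings were taken 24 h after dosing human vascular endothelial cells co-cultured with peripheral blood mononuclear cells under superantigen stimulation.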

[14] = read-out: E-selectin (Homo sapiens) (UniProt P16581); assay: BSK_SAg_Eselectin: BioMAP Diversity Plus: SAg Assay for Eselectin Biomarker Activity (AID 2283091); details: primary human HUVEC with PBMC; actives raise or lower the signal
In short: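 Endpoint values derive from bidirectional fitting relative to DMSO, using ELISA-measured E-selectin in a human vascular co-culture (umbilical vein endothelium plus PBMC) sampled 24 h after dosing.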

[15] = read-out: Interleukin-8 (IL8), CXCL8 (gene 3576); assay: BSK_SAg_IL8: BioMAP Diversity Plus: SAg Assay for Interleukin-8 (IL8) Biomarker Activity (AID 2283094); details: primary human HUVEC with PBMC; actives raise or lower the signal
In short: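 Primary human endothelial cells with PBMC, exposed 24 h; IL-8 determined by ELISA, analysed bidirectionally relative to DMSO.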

[16] = target: Estrogen receptor (Homo sapiens) (UniProt P03372); assay: ATG_ERa_TRANS: Attagene TRANS-FACTORIAL HepG2 Assay for human Estrogen Receptor alpha (ERa) (AID 2282970; active means hit-call score of the fitted dose curve at least 0.9, where 1 is the maximum); details: HepG2 Attagene TRANS ERa GAL4 reporter, mRNA
Estrogen receptor (Homo sapiens), sequence (P03372 whole entry, looked up, the tested form may be a part): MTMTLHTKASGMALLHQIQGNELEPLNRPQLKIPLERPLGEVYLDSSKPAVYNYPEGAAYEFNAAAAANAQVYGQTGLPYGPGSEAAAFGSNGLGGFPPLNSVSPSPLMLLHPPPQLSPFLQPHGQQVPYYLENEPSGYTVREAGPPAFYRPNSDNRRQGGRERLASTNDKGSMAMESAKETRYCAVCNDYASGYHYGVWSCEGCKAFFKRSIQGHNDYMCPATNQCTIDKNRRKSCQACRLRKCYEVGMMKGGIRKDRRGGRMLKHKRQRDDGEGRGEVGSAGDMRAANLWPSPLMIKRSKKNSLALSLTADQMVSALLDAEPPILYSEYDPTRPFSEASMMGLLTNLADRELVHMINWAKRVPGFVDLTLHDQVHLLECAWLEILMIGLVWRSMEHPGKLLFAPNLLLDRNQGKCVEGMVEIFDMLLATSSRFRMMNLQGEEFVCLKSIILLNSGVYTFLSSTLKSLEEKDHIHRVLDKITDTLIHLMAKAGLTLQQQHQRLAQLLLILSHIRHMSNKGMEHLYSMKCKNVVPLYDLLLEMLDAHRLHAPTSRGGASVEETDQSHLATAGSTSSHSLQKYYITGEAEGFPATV
In short: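 Signal derives from fluorescence of labelled reporter PCR fragments separated by capillary electrophoresis. HepG2 cells transiently carrying multiple GAL4-UAS reporter units were treated 24 hours, and induction above DMSO baseline was fitted as activity.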

[17] = target: Retinoic acid receptor alpha (Homo sapiens) (UniProt P10276); assay: ATG_DR5_RAR_CIS: Attagene CIS-FACTORIAL HepG2 Assay for human Retinoic Acid Receptor Alpha (RARE), DR5 submotif (AID 2282934); details: HepG2 Attagene cis-factorial RARE DR5 reporter, mRNA; actives raise or lower the signal
Retinoic acid receptor alpha (Homo sapiens), sequence (P10276 whole entry, looked up): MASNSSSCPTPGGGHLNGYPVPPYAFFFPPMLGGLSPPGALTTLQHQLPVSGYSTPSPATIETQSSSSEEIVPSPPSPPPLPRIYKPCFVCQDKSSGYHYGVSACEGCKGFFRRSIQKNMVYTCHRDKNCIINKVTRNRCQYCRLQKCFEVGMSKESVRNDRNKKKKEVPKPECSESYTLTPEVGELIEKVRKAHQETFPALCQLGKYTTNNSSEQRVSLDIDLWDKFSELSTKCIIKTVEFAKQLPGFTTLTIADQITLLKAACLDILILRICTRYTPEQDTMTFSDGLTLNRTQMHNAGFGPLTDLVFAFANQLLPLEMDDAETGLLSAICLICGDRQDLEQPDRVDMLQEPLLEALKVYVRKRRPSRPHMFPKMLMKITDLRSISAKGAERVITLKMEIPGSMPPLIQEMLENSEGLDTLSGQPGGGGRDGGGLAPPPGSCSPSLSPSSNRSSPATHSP
In short: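 Transfected HepG2 reporter cells are exposed to chemicals for 24 h. Then RNA is extracted and the DR5 element reporter transcript is measured by RT-PCR and capillary electrophoresis, with bidirectional curve fitting relative to DMSO.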

E-selectin (Homo sapiens), sequence (P16581 whole entry, looked up): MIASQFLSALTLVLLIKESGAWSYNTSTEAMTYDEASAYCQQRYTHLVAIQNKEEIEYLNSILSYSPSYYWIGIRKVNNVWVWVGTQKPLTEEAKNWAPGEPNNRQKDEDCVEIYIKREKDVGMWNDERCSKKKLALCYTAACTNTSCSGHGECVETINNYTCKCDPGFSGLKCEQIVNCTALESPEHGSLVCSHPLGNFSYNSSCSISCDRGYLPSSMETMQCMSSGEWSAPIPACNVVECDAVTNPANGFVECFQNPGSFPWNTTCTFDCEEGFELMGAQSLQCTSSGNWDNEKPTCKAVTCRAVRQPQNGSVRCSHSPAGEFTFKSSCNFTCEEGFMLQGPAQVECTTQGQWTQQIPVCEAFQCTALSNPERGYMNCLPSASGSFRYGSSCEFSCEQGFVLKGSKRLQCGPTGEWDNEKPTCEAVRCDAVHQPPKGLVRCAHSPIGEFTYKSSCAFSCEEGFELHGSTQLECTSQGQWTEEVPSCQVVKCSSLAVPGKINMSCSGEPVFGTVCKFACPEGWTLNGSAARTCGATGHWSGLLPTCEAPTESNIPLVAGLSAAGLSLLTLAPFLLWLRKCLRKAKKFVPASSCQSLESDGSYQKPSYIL

Which results are given for C=CC(=O)OCC(CC)CCCC (stereo not drawn)?
outcome [1]: inactive; outcome [2]: inactive; outcome [3]: inactive; outcome [4]: inactive; AC50 [5]: 0.016 µM (active); outcome (CD40, CD40 (gene 958)): inactive; outcome [6]: inactive; outcome [7]: inactive; outcome [8]: inactive; AC50 [9]: 0.016 µM (active); outcome [10]: inactive; outcome [11]: inactive; AC50 [12]: 7.48 µM (active); outcome (CD38, CD38 (gene 952)): inactive; outcome (CD69, CD69 (gene 969)): inactive; outcome [13]: inactive; outcome [14]: inactive; outcome [15]: inactive

Which AC50 [16] does the source give for Clc1ccc(-c2ccccc2)cc1 here?
The AC50 was 36.8 µM (active).

What about the outcome [1] of the same compound?
The outcome was “inactive”.

What about the outcome [2] of the same compound?
Its outcome is “inactive”.

What about the outcome [3] of the same compound?
Its outcome is “inactive”.

And the outcome [4]?
Its outcome is “inactive”.

And the outcome [5]?
Its outcome is “inactive”.

And the outcome (CD40, CD40 (gene 958))?
Its outcome is “inactive”.

What about the outcome [6] of the same compound?
The outcome was “inactive”.

And the outcome [7]?
Its outcome is “inactive”.

What about the outcome [8] of the same compound?
The outcome was “inactive”.

And the outcome [9]?
Its outcome is “inactive”.

And the outcome [10]?
The outcome was “inactive”.

What about the outcome [11] of the same compound?
Its outcome is “inactive”.

What about the outcome [12] of the same compound?
The outcome was “inactive”.

And the outcome (CD38, CD38 (gene 952))?
Its outcome is “inactive”.

And the outcome (CD69, CD69 (gene 969))?
The outcome was “inactive”.

What about the outcome [13] of the same compound?
Its outcome is “inactive”.

What about the outcome [14] of the same compound?
The outcome was “inactive”.

And the outcome [15]?
Its outcome is “inactive”.

With O=CNC(N1CCN(C(NC=O)C(Cl)(Cl)Cl)CC1)C(Cl)(Cl)Cl (stereo not drawn) as the compound, how does the outcome [16] read?
Its outcome is “inactive”.

Which outcome [17] does the source give for COC(=O)COc1ccc(Cl)cc1Cl here?
The outcome was “inactive”.

Which results are given for CC(C)COP(=O)(OCC(C)C)OCC(C)C?
outcome [1]: inactive; outcome [2]: inactive; outcome [3]: inactive; outcome [4]: inactive; outcome [5]: inactive; outcome (CD40, CD40 (gene 958)): inactive; outcome [6]: inactive; outcome [7]: inactive; outcome [8]: inactive; outcome [9]: inactive; outcome [10]: inactive; outcome [11]: inactive; outcome [12]: inactive; outcome (CD38, CD38 (gene 952)): inactive; outcome (CD69, CD69 (gene 969)): inactive; outcome [13]: inactive; outcome [14]: inactive; outcome [15]: inactive

With ClC1=C(Cl)[C@]2(Cl)[C@@H]3[C@@H](Cl)[C@H](Cl)C[C@@H]3[C@@]1(Cl)C2(Cl)Cl as the compound, how does the outcome [17] read?
Its outcome is “inactive”.

With Cc1cc(C)c(C2=C(OC(=O)CC(C)(C)C)C3(CCCC3)OC2=O)c(C)c1 as the compound, how does the outcome [16] read?
Its outcome is “inactive”.

For [Cl][Sb]([Cl])[Cl], which outcome [17] is on record?
Its outcome is “inactive”.

Which outcome [1] does the source give for O=[N+]([O-])O here?
The outcome was “inactive”.

And the outcome [2]?
The outcome was “inactive”.

And the outcome [3]?
Its outcome is “inactive”.

What about the outcome [4] of the same compound?
The outcome was “inactive”.

And the outcome [5]?
Its outcome is “inactive”.

What about the outcome (CD40, CD40 (gene 958)) of the same compound?
The outcome was “inactive”.

What about the outcome [6] of the same compound?
Its outcome is “inactive”.

What about the outcome [7] of the same compound?
The outcome was “inactive”.

And the outcome [8]?
The outcome was “inactive”.

And the outcome [9]?
The outcome was “inactive”.

And the outcome [10]?
The outcome was “inactive”.

And the outcome [11]?
Its outcome is “inactive”.

What about the outcome [12] of the same compound?
The outcome was “inactive”.

And the outcome (CD38, CD38 (gene 952))?
Its outcome is “inactive”.

And the outcome (CD69, CD69 (gene 969))?
Its outcome is “inactive”.

And the outcome [13]?
Its outcome is “inactive”.

What about the outcome [14] of the same compound?
Its outcome is “inactive”.

What about the outcome [15] of the same compound?
Its outcome is “inactive”.

From PubChem BioAssay (EPA / NIEHS)
